Hits are enriched below; roughly 4.3% of the tested compounds scored in any of these assays.
GLP1R ag – qHTS of GLP-1 Receptor Agonists | 380,000 compounds, 0.007% hits | Potency, µM (highest dose often 45.6 µM), inactives show at the highest dose activation, hits mostly activators | Glucagon-like peptide 1 receptor (Homo sapiens), P43220 | HEK293 GLP-1R CRE-luciferase, luminescence, 4-6 h; cells express a hypersensitive GLP-1R form; further: potency means the concentration at half of the fitted maximal effect; % of control where 0% means no effect
D3 antag – qHTS of D3 Dopamine Receptor Antagonist: qHTS; D(3) dopamine receptor (Homo sapiens), P35462; D3R cells, DiscoveRx beta-arrestin luminescence, antagonist mode; active compounds read low; max response, negative = inhibition, %; 360,000 compounds, 2.5% hits; AID 652054, 2013; in the data active means max response below about -50%; inconclusive means no clear call, values can overlap the other calls; further: on the % scale 0 is the no-effect control and ±100 the full control effect
Target sequence (P35462 whole entry, looked up): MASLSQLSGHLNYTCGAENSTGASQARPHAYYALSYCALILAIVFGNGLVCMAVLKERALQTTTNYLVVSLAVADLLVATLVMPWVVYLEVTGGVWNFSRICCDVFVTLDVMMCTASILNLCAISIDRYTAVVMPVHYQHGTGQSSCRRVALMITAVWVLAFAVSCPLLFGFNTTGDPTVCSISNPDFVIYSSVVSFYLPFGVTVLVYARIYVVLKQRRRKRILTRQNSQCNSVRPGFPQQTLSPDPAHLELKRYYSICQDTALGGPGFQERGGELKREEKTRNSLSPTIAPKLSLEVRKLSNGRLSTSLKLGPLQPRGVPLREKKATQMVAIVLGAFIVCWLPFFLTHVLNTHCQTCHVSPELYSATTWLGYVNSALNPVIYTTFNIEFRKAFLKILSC
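Cells plated overnight at 1500 cells/well, then exposed to library compounds with dopamine controls for 90 minutes at 37 degrees C. DiscoveRx reagent added for 30–60 minutes at room temperature; luminescence read, quantitative HTS format.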
GLP-1R inv ag – qHTS of GLP-1 Receptor Inverse Agonists (Inhibition Mode); Glucagon-like peptide 1 receptor (Homo sapiens), P43220; HEK293 GLP-1R CRE-luciferase, luminescence, 24 h; GLP-1R form is constitutively active; Potency, µM (top dose mostly 38.3 µM), for the others: at the highest dose activity change, negative = inhibition, actives largely listed as inhibitors; 410,000 compounds, 1.6% hits; further: potency means the concentration at half of the fitted maximal effect; on the % scale 0 is the no-effect control and ±100 the full control effect; nearly all actives have a fitted effect of over 55% in size
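HEK293 cells stably co-expressing constitutively active GLP-1R and a cAMP-responsive luciferase reporter were seeded in DMEM with 10% Nu serum, given compounds after 12 h, and incubated 24 h at 37 deg C. Luminescence was then read.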
D3 ag – qHTS of D3 Dopamine Receptor Agonist: qHTS | D(3) dopamine receptor (Homo sapiens), P35462 | D3R DiscoveRx beta-arrestin cells, luminescence, 90 min | max activation, % | 410,000 compounds, 0.58% hits | AID 652048, 2013; in the data active means max activation above about 30%; further: 0% is about no effect
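Agonist-mode cell screen: cells plated at 1500/well and incubated overnight at 37 °C, then exposed to library compounds for 90 min at 37 °C. Detection reagent was added for 30–60 min at room temperature, and luminescence was read.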
* marks the source's active call; other numbers are inactive results; ? = inconclusive; nt = no result given; ! = not confirmed by another sample. Unless noted, the call rests on the fitted dose curve; in most records, active means well fitted curve in the direction sought with a large enough effect; inconclusive means small, poorly fitted or top-dose-only effect, or another doubt; inactive means no such curve, though single readings can be large; an effect the other way counts as inactive or inconclusive.

SMILES	GLP1R ag	D3 antag	GLP-1R inv ag	D3 ag
Cc1ccc(Nc2nc(Cl)c(C=O)s2)cc1Cl	12.3%	0.9	?	-0.3
CCOc1ccc(N2CC(NC(=O)C3CCCC3)CC2=O)cc1 (configuration not stated)	nt	nt	-2.8%	10.4
CCn1cc(C(=O)N2CCN(c3ccccc3)CC2)c(=O)c2cc(S(=O)(=O)N3CCCC3)ccc21	nt	nt	-12.3%	-11.4
CCCCCc1cc(=O)oc2c(C(CCN3CCN(c4ccccc4)CC3)c3ccc4c(c3)OCO4)c(OC)cc(OC)c12 (configuration not stated)	1.7%	-69.4*	?	-41.4
Cc1ccc(N2CC(c3nnc(Cc4ccc(Cl)cc4)o3)CC2=O)cc1 (configuration not stated)	nt	nt	1.3%	2.8
CCCCCCc1cc2cc(S(=O)(=O)c3ccc(F)c(Cl)c3)c(=O)oc2cc1O	-17.2%	29.7	-13.5%	68.6*
COc1ccc(OC)c(C2=Nn3c(nnc3-c3cc(C)[nH]n3)SC2)c1	21.9%	14.9	39.9%	2.4
COc1ccc(C(=O)NCc2ccc3c(c2)CCN3C(C)=O)cc1OC	nt	nt	2.5%	6.3
O=C(CN1CCC(n2nnc3cc(F)ccc32)CC1)Nc1ccc2c(c1)CCC2	8.9%	-76.0*	?	-11.1
COc1cc(/C=C2\COC/C(=C\c3cc(OC)c(OC)c(OC)c3)C2=O)cc(OC)c1OC	0.5%	-62.7*	?	-11.8
O=C(O)CCCN1C(=O)C2C3CCC(C3)C2C1=O (configuration not stated)	-0.8%	-73.4*	30.4%	3.1
Cc1cc(OCCN2CCCCCC2)ccc1[N+](=O)[O-]	-0.8%	-68.0*	?	-15.1
CC(C)C(c1nnnn1C(C)(C)C)N1CCOCC1 (configuration not stated)	-2.4%	-61.0*	0.6%	-4.0
COc1ccc(CN2CCCC(C(=O)N3CCCC3)C2)c(OC)c1 (configuration not stated)	10.9%	-9.7	9.4%	-15.2
O=C1/C(=C/c2ccncc2)CCC/C1=C\c1ccncc1	-8.3%	-60.5*	-95.2%	-11.9
CCN(Cc1ccccc1)C(=O)Cn1c(=O)n(-c2ccc(Cl)c(Cl)c2)c(=O)c2c(C)c(C(=O)N(C)C)sc21	nt	nt	7.4%	5.2
CC1CN(CC(O)COc2ccc(C(C)C)cc2)CC(C)O1 (configuration not stated)	-5.3%	-15.8	?	-3.0
Cc1cccc(C)c1-n1nnnc1C(c1ccnc2ccccc12)N1CCOCC1 (configuration not stated)	-1.3%	3.4	10.7%	0.7
Cc1ccc(N2CC(NC(=O)C3CCCC3)CC2=O)cc1 (configuration not stated)	nt	nt	20.3%	1.4
CCN(CC)CCNC(=O)C1CCN(C(=O)c2cnn(-c3ccccc3)c2-n2cccc2)CC1	nt	nt	5.3%	-1.6
CC(c1cccs1)N(C)Cc1nc(CCc2ccccc2)no1 (configuration not stated)	-1.8%	1.6	10µM*	0.0
CCc1ccc(NC(=O)N(Cc2cn(CC)c3ccccc23)C2CCCCC2)cc1	-6.3%	nt	-76.3%	-10.6
COc1ccc(C(=O)NC2CC3CCCC(C2)N3Cc2ccccc2)c(OC)c1 (configuration not stated)	-6.8%	-89.2*	3.8%	-18.3
Cc1ccc(-c2noc(CN(C(=O)CCCCCN3C(=O)c4ccccc4C3=O)C(C)C)n2)cc1	3.4%	12.6	6.31µM*	1.8
CC(C)CC(=O)N1CCN(Cc2ccc(Cl)cc2)CC1	0.6%	16.2	?	4.0
SMILES	GLP1R ag	D3 antag	GLP-1R inv ag	D3 ag
CCCn1c(SCC#N)nc2c(c1=O)C1(CCCC1)Cc1ccccc1-2	0.5%	?	?	1.2
CNc1ccc(Br)cc(C(=O)/C=C/c2ccc(Cl)cc2Cl)c1=O	2.4%	?	?	-8.5
CCCc1cc(=O)[nH]c2nnc(SCCC(C)C)n12	nt	nt	-6.0%	0.8
CC1CCN(CCOc2cccc(Br)c2)CC1	2.6%	-75.4*	-23.4%	3.2
CCN(C(=O)c1ccc2c(c1)OCO2)C12CC3CC(CC(C3)C1)C2	27.6%	-0.7	11.2µM*	-3.2
CCn1c(-c2ccc(C)cc2)n[nH]c1=S	-6.8%	?	1.0%	-0.5
OCCNc1nc(Nc2ccc(Br)cc2)nc2ccccc12	-1.2%	9.5	2µM*	3.2
COc1cccc(NC(=S)N2CCN(C/C=C/c3ccccc3)CC2)c1	5.4%	-10.0	5.62µM*	0.0
COc1ccc(N2CC(NC(=O)c3cc4ccccc4o3)CC2=O)cc1 (configuration not stated)	nt	nt	-0.4%	10.0
COc1cccc(CN2CCN(c3cccc(C(F)(F)F)c3)CC2)c1OC	0.8%	-73.4*	-14.6%	-28.5
CN1CCCC1CCNc1ccc2sc3ccccc3c(=O)c2c1 (configuration not stated)	5.8%	3.4	14.1µM*	-26.5
CN(C)CCCOc1cccc(Cl)c1	-0.6%	?	-2.2%	-10.8
CCN(CCCNC(=O)CN1C(=O)COc2ccc(S(=O)(=O)N3CCC(C)CC3)cc21)Cc1ccccc1	-4.7%	-73.7*	?	-17.9
COc1ccc(OCCCN2CCc3ccccc3C2)cc1	-2.7%	-109.3*	-42.6%	-19.0
CC(=O)Nc1cccc(O)c1	0.9%	-0.9	?	82.6*!
CC(=O)c1cccc(Nc2c3c(nc4nc(-c5cccs5)nn24)CCCC3)c1	nt	nt	-21.7%	7.2
OCC(O)CN1CCN(c2ccccc2)CC1 (configuration not stated)	2.0%	-18.5	2.7%	-21.3
CCOC(=O)Cc1csc(NC(=O)CSc2nnc(C3CC3)n2C)n1	4.7%	-50.4*	13.8%	1.4
C=C1C(=O)CC2=C1[C@](Cc1ccc(F)cc1)(C(=O)OC)N(C(=O)c1ccccc1)C2	-2.7%	15.9	-4.5%	-5.2
Cc1cc(Cl)ccc1OCC(=O)OC(C)C(=O)NC(N)=O (configuration not stated)	20.4%	-15.2	8.4%	45.7*
Cc1cccc(C)c1NC(=O)C(NC(=O)c1ccccn1)c1ccc([N+](=O)[O-])cc1 (configuration not stated)	-6.0%	-52.5*	-34.4%	-5.1
c1ccc(CN2CCN(C(c3ccccc3)c3ccccc3)CC2)cc1	-3.4%	-70.0*	?	-10.9
COc1ccc(C(CNC(=O)CN(C)S(=O)(=O)c2ccc(C)cc2)N2CCCC2)cc1 (configuration not stated)	11.9%	-98.8*	?	-13.8
CCOC(=O)[C@]12CCCC=C1N(CCc1ccc(OC)c(OC)c1)C(=O)[C@H](CC(=O)NCCCCc1ccccc1)C2	nt	-3.4	10µM*	-10.7
CCCn1c2ccccc2c2cnn(CC(=O)N3CCCC(C)C3)c(=O)c21 (configuration not stated)	nt	nt	-22.7%	-7.9
CCCOc1ccc(CNC(=O)Cn2cc3c(n2)-c2c(oc(C(=O)N4CCOCC4)c2C)CC3)cc1	nt	nt	1.0%	4.3
Cn1nc(C(C)(C)C)cc1C(=O)N1CCCCC1c1cc(C(=O)Nc2cccc(C#N)c2)no1 (configuration not stated)	-0.1%	38.0	10µM*	8.4
